Here are results for 3 compounds from PubChem BioAssay (EPA / NIEHS).

Active and inactive are the calls of the source. Rule for the calls: active = hit-call score of the fitted dose curve at least 0.9, where 1 is the maximum; inactive = score below 0.9.

What all share (settings): mRNA level, 48 h; actives raise or lower the signal
Read-out in experiment [1]: Alkaline Phosphatase, Placental (ALPP) gene, ALPP (gene 250)
In words: LTEA_HepaRG_ALPP: Life Technologies and Expression Analysis (LTEA) Assay for Alkaline Phosphatase, Placental (ALPP) gene using HepaRG (AID 2283468). In short, it runs like this: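 qRT-PCR readout of ALPP mRNA (Fluidigm TaqMan), normalized to ACTB/GAPDH/POLR2A, after 48 h chemical exposure of HepaRG cells; 8-point half-log series, top 100 uM, 0.5% DMSO vehicle. Bidirectional curve fit versus DMSO baseline.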

Read-out in experiment [2]: Bcl-2 (BAD) gene, BAD (gene 572)
As to the kind of experiment: LTEA_HepaRG_BAD: Life Technologies and Expression Analysis (LTEA) Assay for Bcl-2 (BAD) gene using HepaRG (AID 2283469). In short, it runs like this: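 Differentiated HepaRG cells were exposed in duplicate in 0.5% DMSO for 48 h to eight-point half-log concentrations up to 100 uM. BAD mRNA was measured by Fluidigm TaqMan qRT-PCR, normalized to ACTB, GAPDH and POLR2A, and fitted bidirectionally against DMSO.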

Read-out in experiment [3]: Bcl-2 (BAX) gene, BAX (gene 581)
In words: LTEA_HepaRG_BAX: Life Technologies and Expression Analysis (LTEA) Assay for Bcl-2 (BAX) gene using HepaRG (AID 2283470). The method in brief:
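Differentiated human HepaRG cells, plated 48 h then switched to serum-free induction medium, were exposed 48 h to 8 half-log concentrations up to 100 uM in 0.5% DMSO; BAX mRNA measured by qRT-PCR, normalized to ACTB, GAPDH, POLR2A.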

Read-out in experiment [4]: adenosine kinase (ADK) gene, ADK (gene 132)
In words: LTEA_HepaRG_ADK: Life Technologies and Expression Analysis (LTEA) Assay for adenosine kinase (ADK) gene using HepaRG (AID 2283471). The method in brief: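 ADK expression quantified by qRT-PCR, normalised to three housekeeping genes, after 48 h exposure of HepaRG cells to eight concentrations (top 100 uM, half-log steps, duplicate, 0.5% DMSO). Up- or down-regulation fitted relative to vehicle.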

Read-out in experiment [5]: Alpha-fetoprotein (AFP) gene, AFP (gene 174)
In words: LTEA_HepaRG_AFP: Life Technologies and Expression Analysis (LTEA) Assay for Alpha-fetoprotein (AFP) gene using HepaRG (AID 2283472). In short, it runs like this: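 Human HepaRG cells plated 48 h, then switched to serum-free induction medium and exposed in duplicate for 48 h to 8-point half-log series from 100 uM in 0.5% DMSO. AFP mRNA by qRT-PCR, normalized to ACTB, GAPDH, POLR2A; bidirectional fit versus DMSO.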

Read-out in the next experiment: BCL2L11 (gene 10018)
As to the kind of experiment: LTEA_HepaRG_BCL2L11: Life Technologies and Expression Analysis (LTEA) Assay for Bcl-2 (BCL2L11) gene using HepaRG (AID 2283473). The method in brief:
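HepaRG, 48 h exposure, 8-pt half-log series from 100 uM in 0.5% DMSO, duplicates; qRT-PCR (Fluidigm TaqMan) for BCL2L11, housekeeping-normalized; bidirectional curve fit relative to DMSO baseline.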

Read-out in experiment [6]: Apolipoprotein A-V (APOA5) gene, APOA5 (gene 116519)
As to the kind of experiment: LTEA_HepaRG_APOA5: Life Technologies and Expression Analysis (LTEA) Assay for Apolipoprotein A-V (APOA5) gene using HepaRG (AID 2283474). In short, it runs like this:
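HepaRG, 48 h chemical exposure in serum-free induction medium, 8-pt half-log series (top 100 uM), 0.5% DMSO vehicle, duplicates. Readout: APOA5 mRNA by qRT-PCR, housekeeping-normalized; bidirectional fit vs DMSO baseline.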

Read-out in experiment [7]: Apoptosis regulator Bcl-2 (Homo sapiens) (UniProt P10415)
As to the kind of experiment: LTEA_HepaRG_BCL2: Life Technologies and Expression Analysis (LTEA) Assay for Bcl-2 gene using HepaRG (AID 2283475). In short, it runs like this: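 Differentiated HepaRG cells in serum-free induction medium were exposed for 48 h to eight half-log concentrations up to 100 uM in 0.5% DMSO, in duplicate. BCL2 mRNA was quantified by TaqMan qRT-PCR normalised to ACTB, GAPDH and POLR2A, with bidirectional fitting versus DMSO.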

Read-out in a further experiment: Caspase-3 (Homo sapiens) (UniProt P42574)
In words: LTEA_HepaRG_CASP3: Life Technologies and Expression Analysis (LTEA) Assay for cysteine-aspartic acid protease (CASP3) using HepaRG (AID 2283477). In short, it runs like this:
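HepaRG, 48 h exposure, 8 conc. (top 100 uM, half-log steps, duplicate), 0.5% DMSO vehicle; qRT-PCR of CASP3 transcript, housekeeping-normalised (ACTB/GAPDH/POLR2A); bidirectional curve fit vs DMSO baseline.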

Read-out in experiment [8]: Cytochrome P450 (CYP24A1), CYP24A1 (gene 1591)
As to the kind of experiment: LTEA_HepaRG_CYP24A1: Life Technologies and Expression Analysis (LTEA) Assay for Cytochrome P450 (CYP24A1) using HepaRG (AID 2283478). In short, it runs like this:
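qRT-PCR read-out: CYP24A1 transcript levels normalized to three housekeeping genes, bidirectional curve fits against 0.5% DMSO baseline. Human HepaRG cells treated 48 h with chemicals at eight concentrations from 100 uM in half-log steps.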

Read-out in experiment [9]: Cytochrome P450 (CYP1A2), CYP1A2 (gene 1544)
As to the kind of experiment: LTEA_HepaRG_CYP1A2: Life Technologies and Expression Analysis (LTEA) Assay for Cytochrome P450 (CYP1A2) using HepaRG (AID 2283479). The method in brief:
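HepaRG, 48 h exposure, top 100 uM, half-log 8-pt, 0.5% DMSO vehicle, duplicates. Readout: TaqMan qRT-PCR of CYP1A2 mRNA, housekeeping-normalized (ACTB/GAPDH/POLR2A). Gain/loss fit relative to DMSO baseline.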

Read-out in experiment [10]: cysteine-aspartic acid protease (CASP8), CASP8 (gene 841)
In words: LTEA_HepaRG_CASP8: Life Technologies and Expression Analysis (LTEA) Assay for cysteine-aspartic acid protease (CASP8) using HepaRG (AID 2283480). In short, it runs like this: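 Differentiated HepaRG cells in serum-free induction medium, 48 h exposure, eight-point half-log series from 100 uM in 0.5% DMSO, duplicates. CASP8 mRNA by qRT-PCR, normalized to ACTB, GAPDH, POLR2A; bidirectional fit versus DMSO.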

Read-out in experiment [11]: Cytochrome P450 (CYP2B6), CYP2B6 (gene 1555)
In words: LTEA_HepaRG_CYP2B6: Life Technologies and Expression Analysis (LTEA) Assay for Cytochrome P450 (CYP2B6) using HepaRG (AID 2283481). In short, it runs like this: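 Read-out is CYP2B6 mRNA by TaqMan qRT-PCR, normalized to three housekeeping genes and fitted bidirectionally against 0.5% DMSO baseline. Human HepaRG cells received test chemicals for 48 h, top concentration 100 uM, half-log dilutions.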

Read-out in experiment [12]: Cytochrome P450 2C19 (Homo sapiens) (UniProt P33261)
In words: LTEA_HepaRG_CYP2C19: Life Technologies and Expression Analysis (LTEA) Assay for CYP2C19 using HepaRG (AID 2283482). The method in brief: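 HepaRG, 48 h chemical exposure, 8-pt half-log series from 100 uM in 0.5% DMSO, duplicates. Readout: CYP2C19 mRNA by TaqMan qRT-PCR, housekeeping-normalized. Bidirectional fit vs DMSO baseline; phenobarbital 1mM as induction control.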

Read-out in the next experiment: CYP2C8 (gene 1558)
As to the kind of experiment: LTEA_HepaRG_CYP2C8: Life Technologies and Expression Analysis (LTEA) Assay for CYP2C8 using HepaRG (AID 2283483). In short, it runs like this:
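Differentiated HepaRG cells in serum-free induction medium exposed 48 h in duplicate to 8 half-log concentrations from 100 uM in 0.5% DMSO. CYP2C8 mRNA by qRT-PCR normalized to ACTB, GAPDH, POLR2A; bidirectional fit versus DMSO.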

Read-out in another experiment: CYP2C9 (gene 1559)
In words: LTEA_HepaRG_CYP2C9: Life Technologies and Expression Analysis (LTEA) Assay for CYP2C9 using HepaRG (AID 2283484). In short, it runs like this:
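Differentiated human HepaRG cells in serum-free induction medium were exposed 48 h to chemicals in 8-point half-log series from 100 uM (0.5% DMSO), in duplicate. CYP2C9 mRNA was measured by qRT-PCR, normalized to ACTB/GAPDH/POLR2A, with bidirectional fitting versus DMSO.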

Read-out in another experiment: CYP2E1 (gene 1571)
As to the kind of experiment: LTEA_HepaRG_CYP2E1: Life Technologies and Expression Analysis (LTEA) Assay for CYP2E1 using HepaRG (AID 2283485). In short, it runs like this: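 HepaRG cells in serum-free induction medium exposed 48 h to test chemicals, 8 half-log concentrations up to 100 uM in 0.5% DMSO, duplicate. CYP2E1 mRNA by qRT-PCR, normalized to ACTB, GAPDH, POLR2A; bidirectional fit versus DMSO.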

Read-out in the next experiment: CYP4A11 (gene 1579)
In words: LTEA_HepaRG_CYP4A11: Life Technologies and Expression Analysis (LTEA) Assay for CYP4A11 using HepaRG (AID 2283486). In short, it runs like this:
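CYP4A11 transcript levels were quantified by TaqMan qRT-PCR after HepaRG human liver cells were treated for 48 hours with test chemicals (top 100 uM, half-log dilutions, 0.5% DMSO). Gain or loss of signal was fitted relative to DMSO.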

Read-out in experiment [13]: Cytochrome P450 3A4 (Homo sapiens) (UniProt P08684)
As to the kind of experiment: LTEA_HepaRG_CYP3A4: Life Technologies and Expression Analysis (LTEA) Assay for CYP3A4 using HepaRG (AID 2283487). The method in brief:
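Differentiated HepaRG cells, plated 48 h, then dosed 48 h in serum-free induction medium with 0.5% DMSO, 8 half-log concentrations up to 100 uM, duplicate. CYP3A4 mRNA by qRT-PCR, normalized to ACTB/GAPDH/POLR2A; bidirectional fit versus DMSO.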

Read-out in experiment [14]: Bcl-2 (BID) gene, BID (gene 637)
In words: LTEA_HepaRG_BID: Life Technologies and Expression Analysis (LTEA) Assay for Bcl-2 (BID) gene using HepaRG (AID 2283476). The method in brief:
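Differentiated HepaRG cells in serum-free induction medium were exposed in duplicate for 48 h to eight half-log concentrations up to 100 uM in 0.5% DMSO. BID mRNA was quantified by qRT-PCR, normalized to ACTB, GAPDH and POLR2A.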

Cytochrome P450 2C19 (Homo sapiens), sequence (P33261 whole entry, looked up): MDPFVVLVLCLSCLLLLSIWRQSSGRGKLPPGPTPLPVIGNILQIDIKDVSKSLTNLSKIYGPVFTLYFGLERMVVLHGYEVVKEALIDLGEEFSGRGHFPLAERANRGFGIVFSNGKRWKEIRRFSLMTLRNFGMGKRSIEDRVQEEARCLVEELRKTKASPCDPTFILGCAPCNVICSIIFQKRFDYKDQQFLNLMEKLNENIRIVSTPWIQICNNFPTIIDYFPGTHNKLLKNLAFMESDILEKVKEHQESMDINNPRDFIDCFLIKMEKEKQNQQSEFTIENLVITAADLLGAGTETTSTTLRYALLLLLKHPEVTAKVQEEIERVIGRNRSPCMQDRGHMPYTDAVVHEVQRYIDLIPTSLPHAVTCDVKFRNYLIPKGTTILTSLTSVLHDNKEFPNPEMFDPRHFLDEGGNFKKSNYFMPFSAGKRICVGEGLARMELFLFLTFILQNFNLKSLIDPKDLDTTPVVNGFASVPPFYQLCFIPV
Apoptosis regulator Bcl-2 (Homo sapiens), sequence (P10415 whole entry, looked up): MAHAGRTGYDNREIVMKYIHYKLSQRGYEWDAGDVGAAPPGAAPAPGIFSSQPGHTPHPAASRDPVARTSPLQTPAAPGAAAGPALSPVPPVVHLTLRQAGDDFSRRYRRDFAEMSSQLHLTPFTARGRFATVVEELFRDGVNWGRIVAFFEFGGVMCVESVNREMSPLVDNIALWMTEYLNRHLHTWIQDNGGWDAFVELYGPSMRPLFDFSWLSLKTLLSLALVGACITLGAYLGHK
Caspase-3 (Homo sapiens), sequence (P42574 whole entry, looked up): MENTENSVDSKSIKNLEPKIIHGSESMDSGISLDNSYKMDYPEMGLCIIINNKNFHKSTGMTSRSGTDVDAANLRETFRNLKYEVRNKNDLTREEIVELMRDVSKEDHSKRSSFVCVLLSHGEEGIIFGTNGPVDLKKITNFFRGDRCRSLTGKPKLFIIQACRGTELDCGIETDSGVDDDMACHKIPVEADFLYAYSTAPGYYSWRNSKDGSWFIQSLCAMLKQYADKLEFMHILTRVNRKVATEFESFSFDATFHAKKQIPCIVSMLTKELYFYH
Cytochrome P450 3A4 (Homo sapiens), sequence (P08684 whole entry, looked up): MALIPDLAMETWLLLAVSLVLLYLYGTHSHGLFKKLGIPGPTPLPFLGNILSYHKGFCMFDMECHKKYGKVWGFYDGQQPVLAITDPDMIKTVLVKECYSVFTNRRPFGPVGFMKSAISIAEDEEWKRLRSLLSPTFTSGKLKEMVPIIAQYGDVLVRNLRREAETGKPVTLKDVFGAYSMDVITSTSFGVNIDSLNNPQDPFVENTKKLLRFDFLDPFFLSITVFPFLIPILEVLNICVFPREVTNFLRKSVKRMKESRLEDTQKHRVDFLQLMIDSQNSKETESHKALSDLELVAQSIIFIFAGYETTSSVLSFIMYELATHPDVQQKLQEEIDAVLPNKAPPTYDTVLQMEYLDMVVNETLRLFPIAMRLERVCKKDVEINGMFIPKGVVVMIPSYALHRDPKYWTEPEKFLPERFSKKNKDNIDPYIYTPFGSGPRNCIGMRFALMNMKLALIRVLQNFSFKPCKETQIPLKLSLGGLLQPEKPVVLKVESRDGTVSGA

As usually defined, the AC50 is the concentration at which the activity in the assay is half-maximal. As for `CCOP(=S)(OCC)SCSC(C)(C)C`, the compound was called inactive (in [1]; in experiment [2]; in experiment [3]; in [4]; in the experiment with BCL2L11 (gene 10018); in experiment [6]). Moreover, the call (in experiment [7]; with Caspase-3 (Homo sapiens); in experiment [8]; in [9]; in experiment [10]; in experiment [11]) was inactive. For the same compound, the call (in experiment [12]; with CYP2C8 (gene 1558); with CYP2C9 (gene 1559); with CYP4A11 (gene 1579); in experiment [13]) was inactive. The results for the AC50 (in [5]; with CYP2E1 (gene 1571)) were 29.5 µM (active) and 28.8 µM (active), respectively.

For `C[C@]12CCC(=O)C=C1CC[C@@H]1[C@@H]2CC[C@@]2(C)[C@H]1CC[C@]2(C)O`, the AC50 in experiment [1] was 24.5 µM (active); in experiment [5], 63.6 µM (active); in experiment [6], 45.8 µM (active); in [7], 10.9 µM (active); in experiment [14] it was 45.8 µM (active); in [9], 45.8 µM (active). Besides, the AC50 in experiment [11] was 10.8 µM (active); in [12] it was 0.207 µM (active); with CYP2E1 (gene 1571) it was 79.5 µM (active); with CYP4A11 (gene 1579), 73.6 µM (active). The outcome (in experiment [3]; in experiment [4]; in the experiment with BCL2L11 (gene 10018); with Caspase-3 (Homo sapiens); in experiment [8]; in experiment [10]) was inactive. For the same compound, the result (with CYP2C8 (gene 1558); with CYP2C9 (gene 1559); in experiment [13]) was inactive.

On to `CCCCCCCCCC[N+](C)(C)CCCCCCCCCC`, for which the AC50 in experiment [1] was 90.5 µM (active); in [3], 60.3 µM (active); in [4], 79.1 µM (active); with Caspase-3 (Homo sapiens) it was 75.9 µM (active); with CYP2C9 (gene 1559), 60 µM (active); with CYP4A11 (gene 1579), 26.3 µM (active). In addition, in experiment [13], the half-maximal activity concentration (AC50) was 63.1 µM (active). In addition, the call (in experiment [2]; in experiment [5]; in the experiment with BCL2L11 (gene 10018); in experiment [6]; in experiment [7]; in [8]) was inactive. Further, the result (in experiment [9]; in [10]; in [11]; in experiment [12]; with CYP2C8 (gene 1558); in the experiment with CYP2E1 (gene 1571)) was inactive.
